Assay outcomes: PubChem BioAssay, Milwaukee Institute for Drug Discovery
The list is not random: actives were taken first. Their share in the collection is about 6.8%.
HCV NS3h FP = HCV NS3 helicase inhibitors, primary screen, biochemical, fluorescence polarization, ChemBridge library; hit rate 1.6% among 16,000; inhibition, % at 100 µM; AID 687043, 2013; Hepatitis C virus NS3 helicase; NS3h Cy5-dT15 DNA binding;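 active means inhibition above the average over every tested compound plus 3 SD, cut at about 40% in these data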
Cy5 interf NS3h = Cy5 fluorescence quenchers or enhancers, artefact control for HCV NS3 helicase inhibitor project, biochemical, ChemBridge library, Cy5 readout; Cy5-dT15 DNA with NS3h, fluorescence interference; actives lie on both sides; signal over control mean, under 1 quenches; fluorescence interference ratio at 100 µM; hit rate 6% among 16,000; AID 720488, 2013;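 active means compound fluorescence over control fluorescence at most 0.8, a quencher, or at least a set upper limit, an enhancer; inactive means ratio between 0.8 and the set upper limit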
* marks the source's active call; other numbers are inactive results.

SMILES | HCV NS3h FP | Cy5 interf NS3h
O=C(O)c1cccc2c(Br)ccc(C(=O)O)c12 | 3 | 0.68*
Cc1cccc(C)c1NC(=O)CO/N=C(/N)c1nonc1N | 15 | 0.71*
Nc1ccc(Nc2nc(-c3ccc(Br)cc3)cs2)cc1 | 5 | 0.78*
COc1ccc(OC)c(/C=C2/SC(=S)N(CNc3cccc(Cl)c3)C2=O)c1 | 22 | 0.6*
COc1ccc(OC)c(S(=O)(=O)NCc2ccco2)c1 | 0 | 0.93
COC(=O)CN(c1ccccc1)S(=O)(=O)c1ccccc1[N+](=O)[O-] | 9 | 0.92
O=C(Nc1ccc(F)c(Cl)c1)c1nn2c(c1Cl)NC(c1ccccc1)CC2C(F)(F)F (centres undefined) | 7 | 1
NC(=S)N/N=C\c1cc2c(cc1[N+](=O)[O-])OCO2 | 10 | 0.79*
O=C1CC(C2CCCO2)C(=O)N1c1ccc(Cl)cc1 (centres undefined) | 3 | 1
C=CCc1ccccc1OCCOc1cccc(/C=C2/SC(=S)N(C)C2=O)c1 | 16 | 1.2*
COC(=O)c1c(C)oc2cc(Br)c(OCC(N)=O)cc12 | 19 | 0.91
CCOC(=O)C1=C(O)/C(=C/c2cccc(Br)c2)SC1=Nc1ccccc1 | 18 | 0.66*
COc1ccc(NC(=O)COc2ccc3ccccc3c2)c([N+](=O)[O-])c1 | 2 | 1.1
O=C1C(=C2c3ccccc3C(=O)C2C2c3ccccc3Oc3ccccc32)C(=O)c2ccccc21 (centres undefined) | -2 | 0.8*
Cc1ccc(-c2ccccc2)n1-c1ccccc1C(=O)O | 7 | 1.1
O=C1OC(c2ccccc2)=C/C1=C/c1ccc(-c2ccc([N+](=O)[O-])cc2)o1 | 12 | 0.8*
O=C(NCC1CCCO1)C(=O)Nc1ccc(F)cc1 (centres undefined) | 2 | 1
CCc1ccc(N2C(=O)/C(=C/c3ccc(O)c(Cl)c3)C(=O)NC2=S)cc1 | 0 | 1.2
O=C(Cc1ccc(Cl)cc1)Nc1cccnc1 | 19 | 0.71*
CCN(CC)c1ccc(/C=N/NC(N)=O)cc1 | 5 | 1.1
O=C1C2C3C=CC(C4CC34)C2C(=O)N1c1ccc(Cl)cc1 (centres undefined) | -4 | 0.92
Cc1cc(C)c2oc(-c3ccc(C)c(NC(=O)c4cccc(Cl)c4Cl)c3)nc2c1 | 9 | 1
O=C(Nc1ccc2c(c1)OCCO2)c1ccccc1[N+](=O)[O-] | -1 | 0.92
CCOc1ccccc1NC(=O)CN(c1cccc([N+](=O)[O-])c1)S(=O)(=O)c1ccccc1 | 16 | 0.84
CCc1ccccc1N1C(=O)/C(=C/c2cc(C)n(C)c2C)C(=O)NC1=S | 10 | 1.2*
SMILES | HCV NS3h FP | Cy5 interf NS3h
O=C(c1ccc(Cl)cc1)N1CCN=C1c1ccccc1 | 2 | 0.64*
CN(C)C(=S)S/C=C/C(=O)c1ccccc1 | 5 | 1
CCc1ccc(NC(=O)C(=O)NC2CC(C)(C)NC(C)(C)C2)cc1 | -3 | 1
C=CCC1(O)C(C)C(c2ccccc2)NC(c2ccccc2)C1CCC (centres undefined) | 14 | 1.1
CCOC(=O)c1c(C)oc2c(Br)cc(NS(=O)(=O)c3ccccc3)cc12 | 14 | 0.97
Nc1ccc(C(=O)NCCNCCNC(=O)c2ccc(N)cc2)cc1 | 15 | 0.8*
O=C(Nc1cccc2nsnc12)c1ccc(Br)o1 | 18 | 1
CCOc1ccc(C2C3(OC(c4ccc(Cl)cc4)C24C(=O)c2ccccc2C4=O)C(=O)c2ccccc2C3=O)cc1 (centres undefined) | 0 | 0.91
COc1ccc(NC(=O)C(=O)NCc2ccccc2)cc1Cl | 10 | 1
COc1ccc(C2C(=C(O)c3ccc(Br)cc3)C(=O)C(=O)N2CCc2ccccc2)cc1OC (centres undefined) | 7 | 0.97
COCCNC(=O)c1cnn2c1NC(c1ccc(OC)c(OC)c1)CC2C(F)(F)F (centres undefined) | -10 | 0.94
CCN1C(=O)/C(=C\c2cn(Cc3ccccc3)c3ccccc23)SC1=S | 12 | 1.1
Cc1ccc(C(=O)O)cc1N1C(=O)C2C3C=CC(C3)C2C1=O (centres undefined) | -3 | 1.1
CC(C)CCNC(=O)c1cccc([N+](=O)[O-])c1 | 17 | 1
Cc1ccc(C(=O)N/C(=C\c2cccc([N+](=O)[O-])c2)C(=O)Nc2ccc(C)cc2C)cc1 | 6 | 1.3*
O=C(CCCN1C(=O)/C(=C/c2cccs2)SC1=S)N1CCOCC1 | 16 | 1
O=C1NC(=O)N(c2ccc(Cl)cc2)C(=O)/C1=C\c1ccc(-c2ccccc2[N+](=O)[O-])o1 | 1 | 1
COCCNC(=O)C(=O)Nc1cc(C)cc(C)c1 | 12 | 1.1
O=C1C(=O)N(c2nc3ccccc3s2)C(c2ccccc2F)C1=C(O)c1ccccc1 (centres undefined) | 6 | 0.95
CC(=O)Nc1ccc(S(=O)(=O)N/N=C\c2ccc[nH]2)cc1 | 2 | 1.1
COc1ccccc1C(=O)O/C(=C/c1nc2ccccc2n1C)c1ccccc1OC | 13 | 0.97
Cc1ccc(C2C3=C(CC(C)(C)CC3=O)OC3=C2C(=O)CC(C)(C)C3)o1 | 16 | 0.67*
COc1ccc(C(=O)Nc2ccncc2)cc1Br | 21 | 0.86
CSc1nc2sc3c(c2c(=O)n1-c1ccccc1)CCCCC3 | 1 | 1
CC(C)COc1ccc2c(c1)c1c3c(nccn32)CCC1 | -3 | 0.76*
SMILES | HCV NS3h FP | Cy5 interf NS3h
CN(C)c1ccc(NC2=NS(=O)(=O)c3ccccc32)cc1 | 0 | 0.95
COCCNC(=O)CN(c1ccc(C)cc1)S(=O)(=O)c1ccc(SC)cc1 | 4 | 0.92
O=C(O)C(C(=O)O)C1c2ccccc2Oc2ccccc21 | 12 | 1
Cc1ccc(C(=O)COc2cc(OCC(=O)c3ccc(C)cc3)c3c(C)cc(=O)oc3c2)cc1 | 2 | 0.66*
CC1CC/C(=C\C=C\N(C)C)C(=O)/C1=C/C=C/N(C)C (centres undefined) | 28 | 0.72*
C=CCOc1ccc(/C=C2\SC(=S)N(c3ccc(OC)cc3)C2=O)cc1OC | 14 | 0.73*
Nc1ccc(C(=O)Nc2cccc3ccccc23)cc1 | 14 | 1.1
O=C(Nc1cccc([N+](=O)[O-])c1)C1CC1(c1ccccc1)c1ccccc1 (centres undefined) | 8 | 0.98
COc1cc(/C=C2\SC(=S)N(C(C)C(=O)O)C2=O)ccc1O (centres undefined) | 14 | 1
COc1cc([N+](=O)[O-])ccc1NC(=O)c1cccc(F)c1 | 8 | 0.88
COc1cccc(C(=O)Nc2ccc3oc(-c4ccc(F)cc4Cl)nc3c2)c1 | -16 | 1.1
Cc1cc(C)c(S(=O)(=O)Nc2cccc([N+](=O)[O-])c2C)c(C)c1 | 13 | 0.93
COc1ccc(N(CC(=O)Nc2ccccc2Br)S(C)(=O)=O)cc1 | 18 | 1.3*
NC1=NC(=O)/C(=C\c2ccc(-c3ccc([N+](=O)[O-])cc3)o2)S1 | -2 | 1.2*
COc1cc(C=C2C(=O)N(C)C(=O)N(C)C2=O)cc(Br)c1OCc1ccccc1 | 32 | 0.98
COc1cc(/C=C2/SC(=S)N(c3ccccc3)C2=O)ccc1OC(=O)c1cccc(C)c1 | 0 | 0.67*
Cc1ccc(C)c(S(=O)(=O)Nc2ccccc2)c1 | 7 | 0.94
O=C(O)CCCc1nc2ccccc2[nH]1 | 1 | 0.73*
CC(=O)NC1=C(N(C)C)C(=O)c2ccccc2C1=O | -21 | 0.91
O=C(Nc1nc2ccccc2s1)c1ccc(-c2ccccc2)cc1 | 35 | 0.53*
CCc1ccc(NC(=O)C(=O)NCC2CCCO2)cc1 (centres undefined) | 18 | 0.75*
CCc1cc(=O)oc2cc(C)cc(OC(C)=O)c12 | 1 | 1.1
Cc1ccc2nc3nc(C)cc(C)c3c(N)c2c1 | -5 | 0.71*
COc1ccccc1OCCOc1ccccc1/C=C1/SC(=S)N(C)C1=O | 9 | 1
